Our source for the Potency values is PubChem BioAssay (NCATS).

Molecules are shown by their SMILES. Results filed as inconclusive are left out. A number with no mark means an inactive call. Activity calls are given as the source filed them. Calls follow the shape of the dose curve; as a rule, active = well fitted cell-killing curve with a large enough effect; inconclusive = small, poorly fitted or top-dose-only effect, or effect the other way; inactive = no such curve, though single readings can be large or run the other way.

The nature of assay [1]: Quantitative High-Throughput drug screen in 47 multiple myeloma cell lines against the NCATS MIPE library collection: KMS34_JCRB cell viability assay (AID 1918985). Also: nearly all actives have a fitted effect of over 40% in size. An outline of the steps: (§1)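 Plated at 500 cells per well, myeloma lines received MIPE 4.0 compounds by pin tool. Following 48 h culture at 37 °C, CellTiter-Glo luminescence gave viability relative to DMSO and media-only controls.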

Assay [2] can be described thus: Quantitative High-Throughput drug screen in 47 multiple myeloma cell lines against the NCATS MIPE library collection: OCIMY7_PLB cell viability assay (AID 1918987). Also: nearly all actives have a fitted effect of over 65% in size. An outline of the steps:
as §1

Assay [3] can be described thus: Quantitative High-Throughput drug screen in 47 multiple myeloma cell lines against the NCATS MIPE library collection: OCIMY5_PLB cell viability assay (AID 1918988). Also: nearly all actives have a fitted effect of over 65% in size. In a few lines:
as §1

A short description of assay [4]: Quantitative High-Throughput drug screen in 47 multiple myeloma cell lines against the NCATS MIPE library collection: OPM1_PLB cell viability assay (AID 1918989). Also: nearly all actives have a fitted effect of over 40% in size. In a few lines:
as §1

Assay [5] can be described thus: Quantitative High-Throughput drug screen in 47 multiple myeloma cell lines against the NCATS MIPE library collection: SKMM1_PLB cell viability assay (AID 1919863). Also: nearly all actives have a fitted effect of over 35% in size. Conditions: SKMM1 myeloma viability, CellTiter-Glo ATP, 48 h; viability: hits give low values. An outline of the steps:
as §1

Assay [6] can be described thus: Quantitative High-Throughput drug screen in 47 multiple myeloma cell lines against the NCATS MIPE library collection: U266_ATCC cell viability assay (AID 1919864). Also: nearly all actives have a fitted effect of over 35% in size. In a few lines:
as §1

Assay [7] is described as follows: Quantitative High-Throughput drug screen in 47 multiple myeloma cell lines against the NCATS MIPE library collection: XG1_PLB cell viability assay (AID 1919866). Also: nearly all actives have a fitted effect of over 35% in size. An outline of the steps:
as §1

Assay [8] in a line: Quantitative High-Throughput drug screen in 47 multiple myeloma cell lines against the NCATS MIPE library collection: VP6_DJ cell viability assay (AID 1919867). Also: nearly all actives have a fitted effect of over 40% in size. An outline of the steps: as §1
Assay [9] can be described thus: Quantitative High-Throughput drug screen in 47 multiple myeloma cell lines against the NCATS MIPE library collection: UTMC2_PLB cell viability assay (AID 1919868). Also: nearly all actives have a fitted effect of over 55% in size. Conditions: CellTiter-Glo ATP luminescence, 48 h; viability (% of DMSO control): at 45.8 µM (top of the series) unless noted. In a few lines:
as §1

The nature of assay [10]: Quantitative High-Throughput drug screen in 47 multiple myeloma cell lines against the NCATS MIPE library collection: XG6_PLB cell viability assay (AID 1919865). Also: nearly all actives have a fitted effect of over 40% in size. In a few lines: as §1
Potency is read from the fitted curve at half-maximal effect.

As to `CCN(CC)CCNC(=O)c1ccc2nc(-c3ccccc3)c(-c3ccc(CN4CCC(n5c(=O)[nH]c6ccccc65)CC4)cc3)nc2c1`, the Potency in assay [1] is 20.9 µM (active); in assay [2] it was 1.05 µM (active); in assay [3], 10.5 µM (active); in assay [4], 0.743 µM (active); in assay [5], 20.9 µM (active); in assay [6] it was 8.33 µM (active). Further, the Potency was 0.59 µM (active) in [7], 0.372 µM (active) in [8] and 1.32 µM (active) in assay [9].
In the case of `CCOC(=O)C1=C(C)NC2=C(C(=O)CC(C)(C)C2)C1c1ccc(-c2ccccc2)cc1` (centres undefined), the Potency in assay [1] was 18.7 µM (active); in assay [2] it was 3.72 µM (active); in [3], 20.9 µM (active); in assay [4] it was 16.6 µM (active); in [5], 23.5 µM (active); in assay [6], 26.4 µM (active). The Potency in assay [9] is 18.7 µM (active).
As to `O=C(Cc1ccc(-c2ccc(OCCN3CCOCC3)cc2)cn1)NCc1ccccc1`, the Potency in assay [1] was 0.0148 µM (active); in [2], 0.001 µM (active); in assay [3], 0.0118 µM (active); in assay [4], 0.0296 µM (active); in assay [5] it was 0.0166 µM (active); in assay [6], 0.0935 µM (active). Also, the Potency in [8] is 0.0264 µM (active); in assay [9], 0.0332 µM (active).
Regarding `COc1cc(C(=O)N2CCC(N3CCN(C)CC3)CC2)ccc1Nc1ncc2c(n1)N(C)c1ccccc1C(=O)N2C`, the Potency was 2.64 µM (active) in [1]; 2.96 µM (active) in assay [2]; 2.09 µM (active) in assay [3]; 1.87 µM (active) in assay [4]; 5.9 µM (active) in assay [5]; 2.09 µM (active) in assay [6]. Moreover, the Potency is 2.64 µM (active) in assay [7] and 1.18 µM (active) in assay [8].
On to `CC[C@@H]1C(=O)N(C)c2cnc(Nc3ccc(C(=O)NC4CCC(N5CCN(CC6CC6)CC5)CC4)cc3OC)nc2N1C(C)C` (some centres undefined), for which the Potency in assay [1] was 0.105 µM (active); in [2], 0.833 µM (active); in [3], 0.0743 µM (active); in assay [4], 0.166 µM (active); in assay [5], 2.35 µM (active); in [6], 5.9 µM (active). Also, the Potency in [10] is 0.209 µM (active); in assay [8], 1.66 µM (active).
In the case of `CCC(=C(c1ccccc1)c1ccc(OCCN(C)C)cc1)c1ccccc1`, in assay [1], the Potency result was “inactive”. The Potency in assay [2] was 20.9 µM (active); in assay [3], 29.6 µM (active); in [4] it was 20.9 µM (active); in assay [5], 20.9 µM (active); in assay [10] it was 20.9 µM (active); in [7], 16.6 µM (active). Moreover, in assay [8], the Potency was 20.9 µM (active).
`Cc1cc(Nc2cc(N3CCN(C)CC3)nc(C=Cc3ccccc3)n2)n[nH]1`: the Potency in [1] was 5.4 µM (active); in assay [2], 0.605 µM (active); in [3], 4.81 µM (active); in [4] it was 3.82 µM (active); in [5] it was 42.9 µM (active); in [6] it was 38.2 µM (active). Also, the Potency in assay [8] is 15.2 µM (active); in assay [9], 1.91 µM (active).
Turning to `O=C(O)c1ccc2c(c1)nc(Nc1cccc(Cl)c1)c1ccncc12`, the Potency in [1] was 10.5 µM (active); in [2] it was 2.35 µM (active); in assay [3], 13.2 µM (active); in assay [4], 9.35 µM (active); in assay [5] it was 10.5 µM (active); in assay [6] it was 5.26 µM (active). Moreover, the Potency was 4.18 µM (active) in assay [7], 5.9 µM (active) in assay [8] and 2.64 µM (active) in assay [9].
For the molecule `C=C1C(=CC=C2CCCC3(C)[C@@H]([C@H](C)C=CC=CC(O)(CC)CC)CC[C@@H]23)C[C@@H](O)C[C@@H]1O` (some centres undefined), the Potency in [1] is 20.9 µM (active); in assay [2] it was 29.6 µM (active); in [3] it was 10.5 µM (active); in assay [4] it was 18.7 µM (active); in [6], 23.5 µM (active); in assay [10] it was 18.7 µM (active). Moreover, the Potency was 20.9 µM (active) in [7] and 10.5 µM (active) in assay [8].
Regarding `CC1(C)CC(=O)c2c(C(F)(F)F)nn(-c3ccc(C(N)=O)c(NC4CCC(OC(=O)CN)CC4)c3)c2C1` (centres undefined), the Potency in assay [1] was 0.166 µM (active); in [2], 0.0833 µM (active); in assay [3], 0.187 µM (active); in assay [4] it was 0.166 µM (active); in assay [5], 0.264 µM (active); in assay [6], 0.166 µM (active). Besides, the results for the Potency in assay [10], in [8] and in assay [9] were 0.296 µM (active), 0.166 µM (active) and 0.209 µM (active), respectively.
For the molecule `C[C@@H](Oc1cc(-c2cnn(C3CCNCC3)c2)cnc1N)c1c(Cl)ccc(F)c1Cl`, the Potency in assay [1] was 11.8 µM (active); in assay [2], 3.32 µM (active); in assay [3], 5.26 µM (active); in assay [4], 5.9 µM (active); in [5] it was 7.43 µM (active); in assay [6], 14.8 µM (active). Also, the Potency was 2.35 µM (active) in [10] and 4.18 µM (active) in assay [8].
For the molecule `CC(C)(C)c1cnc(CSc2cnc(NC(=O)C3CCNCC3)s2)o1`, the Potency in [1] is 0.296 µM (active); in assay [2], 2.35 µM (active); in assay [3] it was 0.0743 µM (active); in assay [4], 0.296 µM (active); in assay [5] it was 0.264 µM (active); in assay [6], 0.118 µM (active). Moreover, the Potency in assay [10] was 0.209 µM (active); in [7] it was 0.296 µM (active); in assay [8], 0.148 µM (active); in [9] it was 0.187 µM (active).
For `C=CC(=O)Nc1cc2c(Nc3ccc(F)c(Cl)c3)ncnc2cc1OCCCN1CCOCC1`, the Potency in assay [1] is 14.8 µM (active); in [2], 0.296 µM (active); in assay [3], 5.9 µM (active); in assay [4] it was 2.96 µM (active); in assay [5], 16.6 µM (active); in [6], 18.7 µM (active). Also, the Potency in assay [10] was 1.66 µM (active); in assay [8] it was 1.18 µM (active); in [9] it was 4.69 µM (active).
For `Cc1cnc(-c2cnc(NCCNc3ccc(C#N)cn3)nc2-c2ccc(Cl)cc2Cl)[nH]1`, the Potency in [1] was 5.9 µM (active); in assay [2] it was 4.18 µM (active); in assay [3], 20.9 µM (active); in [8], 10.5 µM (active); in [9], 13.2 µM (active).
